# Screens from PubChem.
# Tau FP inhib – blocks human tau fibril formation measured by polarization. P10636. hit rate 0.39% among 280,000. Potency, µM (top dose mostly 57.7 µM), without a hit: at the highest dose activity, negative = inhibition, actives largely listed as inhibitors. K18 P301L tau heparin fibrillization, Alexa594 FP, 6 h. AID 1468; note: potency is the fitted concentration of half-maximal effect; nearly all actives have a fitted effect of over 55% in size
# Target sequence (P10636 561-689 P618L limits assumed): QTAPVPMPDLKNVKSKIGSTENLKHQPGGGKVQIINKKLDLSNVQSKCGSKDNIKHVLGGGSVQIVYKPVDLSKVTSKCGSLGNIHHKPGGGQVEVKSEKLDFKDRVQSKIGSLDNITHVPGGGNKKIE
#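 Steps: dispense K18 P301L tau (15 uM plus 0.24 uM Alexa 594 tracer, final) in pH 7 sodium acetate; add compound; add heparin (20 uM final); incubate 6 hr, 37 C; add ThT (30 uM final); after 1 hr ambient, read FP.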
# Tau fluor cs – counter-screen for tau fibril formation inhibitors; AID 1463; hit rate 0.93% among 280,000; Potency, µM (series often up to 57.7 µM), for inactives: at the highest dose activity change, negative = decrease; tau K18 P301L Alexa594 fluorescence, heparin fibrillization; note: potency is the fitted concentration of half-maximal effect; nearly all actives have a fitted effect of over 55% in size
#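 Human K18 P301L tau (15 uM unlabeled plus 0.24 uM Alexa 594-labeled, final) in 100 mM sodium acetate pH 7 was mixed with compound and 20 uM heparin and incubated 6 hr at 37 C.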
# Tau ThT inhib – blocks human tau fibril formation measured by thioflavin T | P10636 | recombinant tau K18 P301L (four-repeat tau fragment), heparin-induced fibrillization, ThT fluorescence | Potency, µM (titrated, usually from 57.4 µM), for the others: top-dose activity, negative = inhibition, actives largely listed as inhibitors | hit rate 2.1% among 270,000; note: potency is the fitted concentration of half-maximal effect; nearly all actives have a fitted effect of over 55% in size
#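 Recombinant human tau K18 fragment […] carrying P301L, 15 uM unlabeled plus 0.24 uM Alexa 594-labeled, was fibrillized with 20 uM heparin in 100 mM sodium acetate pH 7 for 6 hr at 37 C; 30 uM ThT fluorescence read after 1 hr.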
# Sfp PPTase inh – inhibitors of Bacillus subtilis Sfp phosphopantetheinyl transferase; Q9F4F7; Biochemical Sfp PPTase activity, qHTS; Potency, µM, for the others: largest response in the series, negative = inhibition, most hits filed as inhibitors; hit rate 3.5% among 310,000;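 note: the enzyme is Sfp with the accession as filed and its product quenches rhodamine fluorescence; potency is the fitted concentration of half-maximal effect; 0% = enzyme reaction without inhibitor and -100% = no enzyme wells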
#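 After 15 min at room temperature with compound, 15 nM Sfp received 5 uM rhodamine-CoA plus 12.5 uM BHQ-2-ybbR (50 mM Hepes pH 7.6, 10 mM MgCl2). Rate came from the fluorescence difference over 30 min, ex 525/em 598 nm.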
# Coupling enz – counter-screen for Giardia aldolase inhibitors: coupling enzyme system; coupling enzyme system counterscreen, AmpLite Red fluorescence; activity change, negative = inhibition, % at 58.2 µM, hits read low; AID 2472; hit rate 0.67% among 290,000; in the data active = activity change below about -30%
#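 Compounds tested against the coupling enzymes alone at 57.5 uM final; readout was AmpLite Red fluorescence (525/598 nm) after 20 min at RT.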
# Starred values were filed as active, the others as inactive; ? = inconclusive; nt = not tested or not shown; [ ] = remark or other dose. Hits are enriched below; roughly 5.2% of the tested compounds scored in any of these assays. Unless noted, calls come from the whole dose curve; as a rule, active = well fitted curve in the direction sought with a large enough effect; inconclusive = small, poorly fitted or top-dose-only effect, or another doubt; inactive = no such curve, though single readings can be large; an effect the other way counts as inactive or inconclusive. Unless noted, % is set by controls: 0 for no effect and ±100 for the full control effect.
SMILES,Tau FP inhib,Tau fluor cs,Tau ThT inhib,Sfp PPTase inh,Coupling enz
Cc1cc(C)nc(SCC(=O)N/N=C/c2cc(C)n(-c3ccccc3C)c2C)n1,5.6%,-20.6%,?,-22.7%,-0.3
COc1ccc(Nc2nc3ccccc3nc2NS(=O)(=O)c2cccs2)cc1,15.1%,?,14.1µM*,19.9%,9.7
NNC(=O)CN1C(c2ccccc2Br)=Nc2ccc(Br)cc2C1c1ccccc1 (stereo not drawn),0.2%,-3.1%,-5.3%,0.5%,-37.8*
CCCN1CCc2[nH]c(=S)[nH]c(=O)c2C1,7.0%,-8.3%,-5.4%,50.1µM*,-2.3
CCN1CCN(c2cc(N3CCc4ccccc4C3)c(F)cc2[N+](=O)[O-])CC1,5.7%,-21.6%,14.1µM*,-7.6%,-2.7
CN(C)/C=C/c1c([N+](=O)[O-])c2ccc(O)cc2n1-c1ccccc1,?,15.8µM*[quencher],12.6µM*,2.51µM*,-3.8
CC(=O)c1cc(CN2CCC(N3CCC(C(=O)NC(C)C)CC3)CC2)cs1,-7.1%,-14.4%,-8.2%,19.1%,-0.6
O=C1/C(=C/c2cccs2)N=C(c2cccs2)N1Nc1ccccc1,-13.9%,?,7.08µM*,3.9%,5.6
CCCC(=O)OCCNc1cc(Sc2nccn2C)c2nonc2c1[N+](=O)[O-],?,?,7.08µM*,35.5µM*,-7.8
C(=C\c1ccco1)/c1nc2ccccc2[nH]1,-1.9%,-3.3%,4.0%,39.8µM*,-2.0
COc1ccc(C2CC(=O)N3CN(Cc4ccco4)CSC3=C2C#N)cc1 (stereo not drawn),?,-23.2%,25.1µM*,1.41µM*,-21.2
N=C1/C(=C\c2ccc(SCc3ccccc3)o2)C(=O)N=C2SC=NN12,?,-18.8%,8.91µM*,5.0%,3.2
CN1CCN(C(=O)c2ccc3c(c2)N(Cc2ccccc2)CCS3)CC1,nt,nt,nt,-4.6%,2.4
CCC(C)c1ccccc1NC(=O)C(C)NCCN(C)C (stereo not drawn),-6.2%,-13.5%,-16.3%,79.4µM*,1.2
CCCCCC1CC1C(=O)N/N=C/c1ccc(N(C)C)cc1 (stereo not drawn),4.1%,?,15.8µM*,-15.7%,nt
c1csc(CNc2ncncc2-c2ccoc2)c1,nt,nt,nt,7.8%,4.6
CCn1cc(C(=O)NC(=S)Nc2sc3c(c2C(=O)OC)CCCCCC3)cn1,8.8%,-0.8%,-0.9%,35.5µM*,8.4
C=CCNC(=S)N1CCN(Cc2ccc3c(c2)OCO3)CC1,nt,nt,nt,17.8µM*,-5.2
O=C(NNC(=S)NC(=O)c1ccccc1[N+](=O)[O-])c1ccccc1Cl,-4.4%,1.6%,?,8.4%,1.3
COc1ccccc1CNc1ncnc2c1nc1n2CCCC1,1.7%,-0.4%,5.5%,nt,nt
CCc1ccc(NC(=O)N2CCN(c3nnc(C)c4c(C)n(-c5ccc(Cl)cc5)nc34)CC2)cc1,?,11.8%,-1.5%,nt,nt
Cc1ccc(N=Cc2nc(-c3ccc(C)cc3)oc2O)cc1,-8.7%,-17.5%,?,0.1%,-0.9
O=C(Nc1cccc(Cl)c1Cl)c1ccc2c(c1)N(Cc1cccc(Cl)c1)C(=O)c1ccccc1S2=O (stereo not drawn),?,-6.0%,0.4%,nt,nt
Cc1ccc(S(=O)(=O)N2CN(Cc3ccco3)c3nc4ccccc4nc32)cc1,-2.7%,-6.8%,-18.8%,-28.6%,1.5
CCCCN(C)C(=O)C1CCCN(c2ncnc3onc(-c4ccc(F)cc4)c23)C1 (stereo not drawn),-4.7%,-15.5%,-5.0%,nt,nt
SMILES,Tau FP inhib,Tau fluor cs,Tau ThT inhib,Sfp PPTase inh,Coupling enz
CCc1ccccc1NC(=O)Cn1ccn(-c2cc(C)cc(C)c2)c(=O)c1=O,-4.2%,-6.8%,?,nt,nt
O=S(=O)(C/C(=C/CO)S(=O)(=O)c1ccccc1)c1ccccc1,?,-14.0%,3.55µM*,-5.8%,0.4
COc1ccc(-c2[nH]c(-c3ccc(C)cc3)nc2SCC(=O)NC2CCCC2)cc1,6.7%,?,?,10.0%,-7.9
CC(=O)c1ccc(N=Nc2ccc(N)cc2)cc1,-5.2%,?,0.562µM*,2.6%,0.8
O=[N+]([O-])c1cccc(/C=N/N=C\c2ccccc2)c1,nt,nt,nt,18.2%,2.5
N#Cc1ccc(CN2C(=O)c3ccccc3Sc3ccc(C(=O)OCc4ccco4)cc32)cc1,-7.8%,-9.2%,-2.2%,nt,nt
S=c1[nH]ncn1/N=C/c1ccccn1,3.7%,-2.5%,-8.8%,15.8µM*,-0.2
CN(C)NC(=S)Nc1cccc(C(F)(F)F)c1,9.0%,-4.7%,-8.7%,3.1%,8.4
O=C(Nc1nc2c(F)cc(F)cc2s1)c1ccc(S(=O)(=O)N2CCc3ccccc32)cc1,14.1µM*,-21.3%,-2.4%,nt,nt
Cc1ccc(S(=O)(=O)Nc2ccc(NC(=O)/C=C/C(=O)O)cc2)cc1,-0.7%,-0.8%,-6.4%,5.0%,5.8
NC(=NCCc1c[nH]c2ccccc12)NS(=O)(=O)c1ccc(F)cc1,2.1%,-8.2%,0.1%,4.3%,-1.9
Cn1c(N)c(C#N)c2c(c1=S)CSC(C)(C)C2,1.7%,-24.0%,?,79.4µM*,-24.9
S=C(c1ccc(-c2cccc(Cl)c2)o1)N1CCCCC1,-6.5%,-23.7%,?,-42.9%,-0.3
CN1CC(O)C2=CC(=O)C(=O)C=C21 (stereo not drawn),12.6µM*,5.62µM*[quencher],3.16µM*,5.62µM*,nt
O=C(c1ccccc1)N1N=C(c2ccccc2)CC1(O)C(F)(F)F (stereo not drawn),nt,nt,nt,0.2%,0.5
Oc1ccc2ccccc2c1C=NCc1ccccc1,?,?,?,-24.3%,-31.8*
COC(=O)C1=C(C)N(Cc2ccccc2)C2=C(C(=O)c3ccccc3)C(c3ccccc3)[C@@](O)(C(=O)OC)C(=O)N2C1c1ccccc1 (stereo partly drawn),-8.6%[11.6 µM],-5.5%[11.6 µM],?,-0.7%,1.7
Cc1ccccc1NC(=O)c1c(C)oc2ccc(O)c(CN(C)Cc3ccccc3)c12,-2.3%,?,?,nt,nt
Cc1ccc2nc(-c3ccc(Br)o3)oc(=O)c2c1,0.2%,-1.8%,-13.7%,11.7%,-2.8
CCOC(=O)/C(=N/Nc1ccccc1)c1csc(Nc2ccccc2)n1,?,7.08µM*[quencher],?,13.5%,-3.3
COc1ccc(NS(=O)(=O)c2ccc3oc4ccccc4c3c2)cn1,-4.6%,?,9.5%,56.2µM*,1.5
Cc1ccc(/C=C/C(=O)N2CCN(S(=O)(=O)c3c(C)c(C)cc(C)c3C)CC2)o1,-6.4%,-4.7%,?,14.1µM*,0.4
Cc1ccc(/C=N/n2c(-c3cccc(Cl)c3)n[nH]c2=S)o1,7.2%,-27.3%,-14.7%,-7.9%,-2.1
COc1ccc(N/C=C\C(=O)c2ccc3c(c2)OCO3)cc1OC,0.6%,?,2.82µM*,-9.3%,0.5
